The whole screen tested about 52,000 compounds, of which about 4,300 (8.3%) were called active. Many of the other results were omitted from the sample, so actives are more common in it than they were. Values without a mark were called inactive. Rule as the data show it: active = survival mostly below about 52% (no sharp cut-off); inactive = mostly above about 56%.

The assay relates to DeltatarO mutant. The experiment in a line: S. aureus survival, RN4220 and DeltatarO strains – OD600, teichoic acid synthesis inhibitors, primary screen (AID 463173). Particulars: S. aureus RN4220 wild type/DeltatarO growth, OD600, 18 h, active compounds read low, screened at 18.75 µg/mL (by protocol).
As for `COc1ccc(-c2ccc3c(N)c(C(=O)NCc4ccc(Cl)cc4)sc3n2)cc1`, the survival was 79%.
Under `CCOc1ccc(C(C)C)cc1S(=O)(=O)Nc1cccc(-c2ccc(N3CCOCC3)nn2)c1` stands 87%; under `O=C(Nc1ccccc1F)c1ccc2c(Cl)c3c(nc2c1)CCC3`, 21% (active); under `CCS(=O)(=O)N1CCc2cc(C(=O)NCc3ccc(C)cc3)ccc21`, 82%.
Next, `CCCn1c(SCc2nc(-c3ccccc3C)no2)nnc1-c1ccc(Cl)cc1`: 47%; `Cc1cc(C)c2c(CC(=O)Nc3ccc(S(=O)(=O)Nc4ncccn4)cc3)coc2c1`: 83%; `Cc1cc(C)c2c(=O)c3c(oc2c1)C(=O)N(Cc1ccc(F)cc1)C3c1cccc(O)c1` (configuration not stated): 52% (active).
Under `Cc1cccc(C)c1OCC(=O)Nc1nonc1-c1ccc(Br)cc1` stands 41% (active); under `Cc1ccccc1-c1nnc(SCC(=O)N(C)C2CCCCC2)o1`, 67%; under `CC(C)CCNC(=O)Nc1ccc2c(c1)N(Cc1ccccc1)C(=O)c1ccccc1S2`, 79%.
On to `CCOc1ccc(-c2nc(SCC(=O)c3ccccc3)n[nH]2)cc1`, for which the survival was 179%.
Consider `CCN(c1ccccc1)S(=O)(=O)c1ccc(Cl)cc1`, for which the survival was 92%.
Turning to `CC1(c2ccc(Cl)cc2)NC(=O)CS1` (configuration not stated), the survival is 96%.
Next, `O=S(=O)(NCCS(=O)(=O)N1CCN(c2ccccc2)CC1)c1ccccc1`: 81%; `CC(=O)NCCNC(=O)CCCc1nnc2n(CCC(C)C)c(=O)c3sccc3n12`: 90%.
As to `O=c1[nH]nc(SC(F)(F)C(F)(F)C(F)(F)F)c(=O)[nH]1`, the survival is 37% (active).
Next, `COc1ccc(S(=O)(=O)N2CCN(c3ccccc3F)CC2)cc1-c1noc(C)n1`: 59%; `Cc1cc(C)c(S(=O)(=O)NCCc2sc3nc(-c4ccc(F)cc4)nn3c2C)c(C)c1`: 79%; `CCC1=C(c2ccc(C)cc2)S(=O)(=O)N=C1N1CCC(C(=O)Nc2ccccc2C(=O)OC)CC1`: 89%.
Next, `CCCCOc1ccc(C(=O)N(Cc2ccco2)Cc2ccco2)cc1`: 94%; `CCSc1ncc(Cl)c(C(=O)Nc2ccc(S(=O)(=O)N(C)c3ccccc3)cc2)n1`: 71%.
Under `Cc1ccc(C(C)C)c(OCC(=O)NCC2(N(C)C)CCCCC2)c1` stands 95%; under `COc1ccc(-c2csc(N)n2)cc1C`, 97%; under `COc1nnc(-c2ccc(N3CCCCC3)c(NC(=O)c3ccc(Cl)cc3)c2)c2ccccc12`, 107%.
On to `COc1cc(/C=C/c2nc(C#N)c(NC3CCCCC3)o2)cc(OC)c1OC`, for which the survival was 32% (active).
Under `CCc1nc2ccc(C(=O)NCCc3ccc(SC)cc3)cc2nc1CC` stands 76%.
Next, `COc1cccc(NC(c2nnc(-c3ccccc3)o2)c2ccc(F)cc2Cl)c1` (configuration not stated): 54%.
Next, `COc1ccc(NC(=O)Cn2c(=O)c3cccn3c3ccccc32)cc1Cl`: 42% (active); `Cc1ccc(NS(=O)(=O)c2ccc3c(c2)n(C)c(=O)n3C)cc1C`: 67%; `Cc1cccc(NC(=O)CSc2nnc3scc(-c4ccccc4)n23)c1`: 40% (active).
For `COc1ccc(S(=O)(=O)NCCc2cn3ccsc3n2)cc1OC`, the survival is -1% (active).
In the case of `COc1ccc(CCNS(=O)(=O)c2ccc(F)c(C(=O)Nc3ccc(Cl)cc3)c2)cc1OC`, the survival is 104%.
As for `CCCCOCc1cc(CN2CCN(c3cccc(Cl)c3)CC2)c(O)c2ncccc12`, the survival was 83%.
Regarding `CSc1ncc(C(=O)NCc2ccc(C)cc2)c(C)n1`, the survival was 69%.
Under `CCn1cc(C(=O)N2CCN(c3cccc(Cl)c3)CC2)c2cc(OC)c(OC)cc2c1=O` stands 54%.
Next, `CCc1ccc(CNC(=O)CSc2c3c(nc4ccc(Cl)cc24)CCCC3)cc1`: 63%.
Under `CC(=O)N1CCc2c(sc(NC(=O)CSc3ccccc3)c2-c2nc3ccccc3s2)C1` stands 109%; under `Cc1ccc(-n2c(C)nc3c(cnn3-c3ccccc3C)c2=O)cc1F`, 120%.
Regarding `COc1ccc(OC)c(Nc2c3c(nc4ccccc24)CCC3)c1`, the survival is 94%.
Under `CC1CCc2c(sc(NC(=O)c3ccccc3)c2C(=O)Nc2ccccc2)C1` (configuration not stated) stands 42% (active); under `Cc1cccc(-c2nc3nc(C)cc(NCc4ccccc4Cl)n3n2)c1`, 74%.
Under `Cc1ccc(NC(=O)Nc2ccc3nc(N4CCN(C)CC4)cc(C)c3c2)cc1F` stands 96%; under `Cc1c(Cl)ccc2sc(N3CCN(C(=O)c4ccco4)CC3)nc12`, 69%; under `CCCOc1ccc(-c2nc(SCC(=O)c3ccc(Cl)cc3)n[nH]2)cc1`, 187%.
Under `CC1(NS(=O)(=O)c2ccccc2)CCS(=O)(=O)C1` (configuration not stated) stands 98%; under `COc1cccc(N=Nc2c(O)[nH]c(=O)[nH]c2=O)c1`, 101%; under `O=C(Nc1sc2c(c1C(=O)c1ccccc1)CCCC2)c1ccco1`, 73%.
Turning to `CC(C)Oc1ccc(CNC(=O)c2ccc3nc(SCc4ccc(F)cc4)n(C)c3c2)cc1`, the survival is 101%.
Next, `COc1ccc(CNC(=O)CCCN2C(=O)CCn3nc(-c4cn(C)c5ccccc45)cc32)cc1`: 88%; `COc1ccc(S(=O)(=O)c2cnc3cc(OC)c(OC)cc3c2N2CCCC(C)C2)cc1` (configuration not stated): 116%; `COc1ccc(S(=O)(=O)Nc2ccc(-c3cn4ccsc4n3)cc2)cc1C`: 128%.
Next, `COc1ccccc1-c1noc(-c2ccc(NCCc3ccccc3)c([N+](=O)[O-])c2)n1`: 37% (active); `Cc1ccc(Nc2nc3ccc(C)cc3nc2-n2nc(C)cc2C)c(C)c1`: 81%.
Under `O=C(CSc1nnc(-c2cccs2)o1)Nc1cccc(C(F)(F)F)c1` stands 47% (active); under `COc1cccc(NC(=O)CSc2nc3ccccc3n2C)c1`, 37% (active).
`CCc1nc2nc(C)cc(Nc3ccc(Br)cc3F)n2n1`: the survival is 128%.
As to `COc1ccc(CNC(=O)c2cnn3c(C)c(Cc4ccc(F)cc4)c(C)nc23)cc1`, the survival was 80%.

Values taken from PubChem BioAssay AID463173 (ICCB-Longwood Screening Facility, Harvard Medical School, 2010).
